Records with an inconclusive call do not appear. Unmarked numbers belong to inactive results. Active and inactive are the calls of the source. Calls follow the shape of the dose curve; as a rule, active = well fitted inhibition curve with a large enough effect; inconclusive = small, poorly fitted or top-dose-only effect; inactive = flat fitted curve, though single readings scatter.
Assay: Primary qHTS for inhibitors of nuclear receptor binding SET domain protein 2 (NSD2) in an isogenic RCH-ACV NSD2 p.E1099K mutant (9B) (AID 1645876); also: nearly all actives have a fitted effect of over 70% in size
Conditions: RCH-ACV (leukaemia line) NSD2 E1099K (9B) viability, CellTiter-Glo, 72 h; series mostly up to 44.9 µM; activity change, negative = viability loss: at the top concentration
% is scaled to controls: 0 for no effect and ±100 for the full control effect.

Row | SMILES | activity change, negative = viability loss | outcome
1 | CC(C(=O)O)C1CCC2(C)C3C(=O)C=C4C(CCC(=O)C4(C)C)C3(C)CCC12C (stereo unspecified) | 2.38% [at 17.3 µM] | –
2 | CC1CCC2(O1)C(C)(C)CC(O[C@@H]1O[C@H](CO[C@@H]3OC[C@](O)(CO)[C@H]3O)[C@@H](O)[C@H](O)[C@H]1O)CC2(C)O (stereo partly specified) | – | inactive [at 17.3 µM]
3 | CC[C@H](/C=C/[C@@H](C)[C@H]1CC[C@H]2[C@@H]3CC=C4C[C@@H](O)CC[C@]4(C)[C@H]3CC[C@]12C)C(C)C | – | inactive [at 4.96 µM]
4 | CC1=CCC2C(C)(CO)CCCC2(C)C1CC12OC1C(O)C(CO)=CC2O (stereo unspecified) | -4.38% | –
5 | CCC[C@@H]1C[C@@H](C(=O)N[C@H](C(C)Cl)[C@H]2O[C@H](SC)[C@H](O)[C@@H](O)[C@H]2O)N(C)C1 (stereo partly specified) | – | inactive
6 | CC(C)(O)c1ccc2c(c1)C(O)CC1C(C)(C(=O)O)CCCC21C (stereo unspecified) | – | inactive
7 | COC(=O)C1=CO[C@@H](O[C@@H]2O[C@H](CO)[C@@H](O)[C@H](O)[C@H]2O)[C@@H]2[C@@](C)(O)[C@@H](O)C[C@]12O | – | inactive [at 17.3 µM]
8 | C=C1[C@@H]2CC[C@@]3(C)[C@H](c4ccoc4)OC(=O)C[C@]13O[C@H]1CC(=O)C(C)(C)[C@H](CC(=O)OC)[C@]12C | -2.95% [at 17.3 µM] | –
9 | CCC(C)(O)C(O)C(=O)OCc1ccc(O[C@@H]2O[C@H](CO)[C@@H](O)[C@H](O)[C@H]2O)c(OC)c1 (stereo partly specified) | -6.19% [at 17.3 µM] | –
10 | COC(=O)c1cc(CN2CCN(C(=N)N)CC2)cc(C(=O)N2CCN(C(=O)c3ccc(C(=N)N)cc3)CC2)c1 | – | inactive
11 | CCC[C@@H]1C[C@@H](C(=O)N[C@@H]([C@H]2O[C@H](SC)[C@H](OP(=O)(O)O)[C@@H](O)[C@H]2O)[C@H](C)Cl)N(C)C1 | 4.48% [at 17.3 µM] | –

From PubChem BioAssay (NCATS)
